# Data taken from ChEMBL document CHEMBL3433997, “St. Jude Leishmania screening dataset” (2016).
# Biological target: Solute carrier family 2, facilitated glucose transporter member 1 (Homo sapiens) (UniProt P11166)
# Experiment: ST_JUDE_LEISH: Cytotoxicity at 2uM final concentration against transgenic Leishmania Mexicana promastigotes LmGLUT1 that are glucose transport deficient and complemented with the human glucose transporter GLUT1. Activity is measured by DNA content using SYBR green in vitro
# Assay type: functional
# Sequence of Solute carrier family 2, facilitated glucose transporter member 1 (Homo sapiens) (P11166 whole entry): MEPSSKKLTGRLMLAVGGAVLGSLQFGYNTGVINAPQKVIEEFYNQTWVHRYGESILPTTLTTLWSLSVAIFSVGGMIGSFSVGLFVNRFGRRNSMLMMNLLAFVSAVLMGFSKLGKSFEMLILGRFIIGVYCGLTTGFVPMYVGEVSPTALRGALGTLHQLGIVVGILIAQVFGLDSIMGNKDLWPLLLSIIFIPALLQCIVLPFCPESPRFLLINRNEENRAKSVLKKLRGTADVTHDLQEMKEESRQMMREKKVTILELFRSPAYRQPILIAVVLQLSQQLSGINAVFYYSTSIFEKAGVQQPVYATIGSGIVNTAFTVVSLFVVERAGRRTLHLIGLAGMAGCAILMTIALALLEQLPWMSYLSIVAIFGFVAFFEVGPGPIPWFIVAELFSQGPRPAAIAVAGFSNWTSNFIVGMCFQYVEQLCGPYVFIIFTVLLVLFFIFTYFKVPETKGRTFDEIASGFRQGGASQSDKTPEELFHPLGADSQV
row,Compound,inhibition [%]
1,Cc1c(CC(=O)N(C)C2CCN(CCCCCNC(=O)/C=C/c3ccc(Cl)c(Cl)c3)CC2)sc2ccc(Cl)cc12,7.99
2,CCNC(=O)Nc1cccc(-c2ccc(-c3nc4cccc(C)c4[nH]3)s2)c1,1.49
3,CN(C)c1ccc(C2(c3ccccc3)N=C(N)N(CCCc3ccccc3)C2=O)cc1 (stereo not given),3.64
4,Cc1cccc(CN2CCCN(Cc3ccc(C(=O)Nc4ccc(Cl)cc4)cc3)CC2)c1,11.2
5,COc1ccc(CNCc2ccc(-c3ccc(-c4nc5cc(F)ccc5[nH]4)cc3)cc2)cc1,5.49
6,CC(C)[C@H](NC(=O)c1ccc(O)c(-c2cccc(C(F)(F)F)c2)c1)C(=O)NCCN1CCCCC1,-0.28
7,CC1(C)N=C(N)N=C(N)N1c1ccc2ccccc2c1,3.26
8,ON=C1CCc2cc(-c3nc(-c4ccc(OCCN5CCCCC5)cc4)[nH]c3-c3ccncc3)ccc21,-1.78
9,CN1CCCc2ccc(NC(=O)Nc3ccc(-c4ccccc4)cc3)cc2C1,-3.44
10,CC(C)(C)CC(C)(C)c1ccc(O)c(C(=O)Nc2ccc([N+](=O)[O-])cc2)c1,1.13
11,N#Cc1cccc(COC(=O)C2=C(COc3ccccc3Cl)NC(=O)NC2c2c[nH]c3cnccc23)c1 (stereo not given),9.04
12,CN1CCC(NC(=O)c2cc(Oc3ccc4c(c3)CCN4C(=O)Nc3cccc(C(F)(F)F)c3)ccn2)CC1,3.67
13,O=C(Nc1cccc(CN2CCN(Cc3ccc(O)cc3)CC2)c1)c1ccc(-c2ccccc2)cc1,4.37
14,O=c1cc(NCCC(CNCc2ccc(Br)o2)NCc2cc(Br)cc(Br)c2)[nH]c2ccccc12 (stereo not given),8.13
15,Nc1nc(N)c2c(ccc3nn(S(=O)(=O)N4CCCC4)cc32)n1,4.35
16,COc1ccc(Br)cc1/C=C/C(=O)Nc1ccc(C2CCCN(C)C2)cc1 (stereo not given),3.89
17,CN(C)S(=O)(=O)c1ccc(Nc2nc(NCCC3C=NC=N3)nc3cc[nH]c(=O)c23)cc1 (stereo not given),4.88
18,CC(C)(C)Oc1ccc(NC(=O)c2ccccc2O)cc1,6.73
19,FC(F)(F)c1ccc(CNCC2CCN(Cc3ccc4c(c3)OCO4)CC2)cc1,1.98
20,O=C(Nc1ccc(-c2ccc(-c3nc4ccccc4[nH]3)s2)cc1)Nc1ccsc1,0.72

row,Compound,inhibition [%]
1,O=C(Cn1c(CCc2cccc(F)c2F)cc(=O)c2ccccc21)N(Cc1ccc(-c2ccc(C(F)(F)F)cc2)cc1)C1CCN(CCN2CCOCC2)CC1,1.92
2,CCCN1CCC=C(c2cccc(Nc3nccc(Nc4cc(OC)ccc4C)n3)c2)C1,11.2
3,Cc1cccc(NC(=O)NC2CCN(CCCCCNC(=O)/C=C/c3ccc(Cl)c(Cl)c3)CC2)c1,4.31
4,COc1ccc2nccc([C@@H](O)CN3CCC(NCc4cc5cccnc5[nH]4)CC3)c2n1,15.5
5,CCn1c(C)cc(C=C2SC(=Nc3ccccc3)NC2=O)c1C,6.88
6,FC(F)(F)c1ccc2c(NN=Cc3cccc(Cl)c3)ccnc2c1,5.93
7,COc1ccccc1-c1csc(C(=O)NCC2CCN(Cc3ccc(C(C)C)cc3)C2)c1 (stereo not given),-1.65
8,COc1cc(NC(=O)C(c2ccc(Cl)cc2)C(C)C)cc(OC)c1 (stereo not given),2.88
9,Cc1[nH]c2ccc(C#N)cc2c(=O)c1Br,2.13
10,CCOc1ccccc1C(=O)N1CCc2cc3nccc(N4CCN5CCC[C@H]5C4)c3cc21,-0.64
11,COc1cc2c(cc1N(C(C)C)S(=O)(=O)c1sc3ccc(Cl)cc3c1C)CCNCC2,43.3
12,CSc1ccc(CN2CCC(CNC(=O)c3cc(-c4ccccc4F)cs3)C2)cc1 (stereo not given),0.69
13,Cc1ccc(C2CCN(CCCCNC(=O)c3ccc(-c4ccc(C(F)(F)F)cc4)cc3)CC2)c(O)c1,-0.37
14,N#Cc1ccc(-c2ccc(C(=O)NCCCCN3CCC(c4cc(Br)c5c(c4OCC(N)=O)CCCC5)CC3)cc2)cc1,2.88
15,N#Cc1ccc2[nH]cc(C(=O)CCCCCN(Cc3ccccc3)Cc3ccccc3)c2c1,0.31
16,Cc1cnc(-c2ccc(NC(=O)N3CCc4cc5nccc(N6CCN7CCC[C@H]7C6)c5cc43)c3ccccc23)o1,3.29
17,CN(C(=O)Cc1ccc(Cl)cc1)C1CCN(CCCCCNC(=O)/C=C/c2ccc(Cl)c(Cl)c2)CC1,2.86
18,O=S(=O)(NCCN1CCCC1)c1cccc(-c2ccc(CNCc3ccc(F)cc3)cc2)c1,7.08
19,CN1CCC[C@H]1COc1ccc(CN2CC[C@H](NC(=O)c3ccc(Cl)c(Cl)c3)C2)cc1Cl,1.83
20,O=C(c1ccc(-c2ccc(-c3nc4cc(C(F)(F)F)ccc4[nH]3)s2)cc1)N1CCCCC1CN1CCC(O)C1 (stereo not given),7.23

# Biological target: Hexose transporter 1 (Plasmodium falciparum) (UniProt O97467)
# Experiment: ST_JUDE_LEISH: Cytotoxicity at 2uM final concentration against transgenic Leishmania Mexicana promastigotes LmPfHT that are glucose transport deficient and complemented with the Plasmodium falciparum hexose transporter. Activity is measured by DNA content using SYBR green in vitro
# Assay type: functional
row,Compound,inhibition [%]
1,Cc1c(CC(=O)N(C)C2CCN(CCCCCNC(=O)/C=C/c3ccc(Cl)c(Cl)c3)CC2)sc2ccc(Cl)cc12,0.91
2,CCNC(=O)Nc1cccc(-c2ccc(-c3nc4cccc(C)c4[nH]3)s2)c1,1.4
3,CN(C)c1ccc(C2(c3ccccc3)N=C(N)N(CCCc3ccccc3)C2=O)cc1 (stereo not given),3.4
4,Cc1cccc(CN2CCCN(Cc3ccc(C(=O)Nc4ccc(Cl)cc4)cc3)CC2)c1,11.3
5,COc1ccc(CNCc2ccc(-c3ccc(-c4nc5cc(F)ccc5[nH]4)cc3)cc2)cc1,5.38
6,CC(C)[C@H](NC(=O)c1ccc(O)c(-c2cccc(C(F)(F)F)c2)c1)C(=O)NCCN1CCCCC1,-0.52
7,CC1(C)N=C(N)N=C(N)N1c1ccc2ccccc2c1,3.3
8,ON=C1CCc2cc(-c3nc(-c4ccc(OCCN5CCCCC5)cc4)[nH]c3-c3ccncc3)ccc21,-1.49
9,CN1CCCc2ccc(NC(=O)Nc3ccc(-c4ccccc4)cc3)cc2C1,0.82
10,CC(C)(C)CC(C)(C)c1ccc(O)c(C(=O)Nc2ccc([N+](=O)[O-])cc2)c1,1.55
11,N#Cc1cccc(COC(=O)C2=C(COc3ccccc3Cl)NC(=O)NC2c2c[nH]c3cnccc23)c1 (stereo not given),6.63
12,CN1CCC(NC(=O)c2cc(Oc3ccc4c(c3)CCN4C(=O)Nc3cccc(C(F)(F)F)c3)ccn2)CC1,6.55
13,O=C(Nc1cccc(CN2CCN(Cc3ccc(O)cc3)CC2)c1)c1ccc(-c2ccccc2)cc1,2.25
14,O=c1cc(NCCC(CNCc2ccc(Br)o2)NCc2cc(Br)cc(Br)c2)[nH]c2ccccc12 (stereo not given),8.45
15,Nc1nc(N)c2c(ccc3nn(S(=O)(=O)N4CCCC4)cc32)n1,4.05
16,COc1ccc(Br)cc1/C=C/C(=O)Nc1ccc(C2CCCN(C)C2)cc1 (stereo not given),2.73
17,CN(C)S(=O)(=O)c1ccc(Nc2nc(NCCC3C=NC=N3)nc3cc[nH]c(=O)c23)cc1 (stereo not given),5.35
18,CC(C)(C)Oc1ccc(NC(=O)c2ccccc2O)cc1,5.36
19,FC(F)(F)c1ccc(CNCC2CCN(Cc3ccc4c(c3)OCO4)CC2)cc1,2.65
20,O=C(Nc1ccc(-c2ccc(-c3nc4ccccc4[nH]3)s2)cc1)Nc1ccsc1,-0.46

row,Compound,inhibition [%]
1,O=C(Cn1c(CCc2cccc(F)c2F)cc(=O)c2ccccc21)N(Cc1ccc(-c2ccc(C(F)(F)F)cc2)cc1)C1CCN(CCN2CCOCC2)CC1,1.75
2,CCCN1CCC=C(c2cccc(Nc3nccc(Nc4cc(OC)ccc4C)n3)c2)C1,11.9
3,Cc1cccc(NC(=O)NC2CCN(CCCCCNC(=O)/C=C/c3ccc(Cl)c(Cl)c3)CC2)c1,3.83
4,COc1ccc2nccc([C@@H](O)CN3CCC(NCc4cc5cccnc5[nH]4)CC3)c2n1,14.9
5,CCn1c(C)cc(C=C2SC(=Nc3ccccc3)NC2=O)c1C,4.18
6,FC(F)(F)c1ccc2c(NN=Cc3cccc(Cl)c3)ccnc2c1,5.5
7,COc1ccccc1-c1csc(C(=O)NCC2CCN(Cc3ccc(C(C)C)cc3)C2)c1 (stereo not given),-2.5
8,COc1cc(NC(=O)C(c2ccc(Cl)cc2)C(C)C)cc(OC)c1 (stereo not given),2.55
9,Cc1[nH]c2ccc(C#N)cc2c(=O)c1Br,1.62
10,CCOc1ccccc1C(=O)N1CCc2cc3nccc(N4CCN5CCC[C@H]5C4)c3cc21,-0.67
11,COc1cc2c(cc1N(C(C)C)S(=O)(=O)c1sc3ccc(Cl)cc3c1C)CCNCC2,10.2
12,CSc1ccc(CN2CCC(CNC(=O)c3cc(-c4ccccc4F)cs3)C2)cc1 (stereo not given),-0.86
13,Cc1ccc(C2CCN(CCCCNC(=O)c3ccc(-c4ccc(C(F)(F)F)cc4)cc3)CC2)c(O)c1,-0.08
14,N#Cc1ccc(-c2ccc(C(=O)NCCCCN3CCC(c4cc(Br)c5c(c4OCC(N)=O)CCCC5)CC3)cc2)cc1,1.24
15,N#Cc1ccc2[nH]cc(C(=O)CCCCCN(Cc3ccccc3)Cc3ccccc3)c2c1,-2.35
16,Cc1cnc(-c2ccc(NC(=O)N3CCc4cc5nccc(N6CCN7CCC[C@H]7C6)c5cc43)c3ccccc23)o1,3.79
17,CN(C(=O)Cc1ccc(Cl)cc1)C1CCN(CCCCCNC(=O)/C=C/c2ccc(Cl)c(Cl)c2)CC1,2.1
18,O=S(=O)(NCCN1CCCC1)c1cccc(-c2ccc(CNCc3ccc(F)cc3)cc2)c1,3.37
19,CN1CCC[C@H]1COc1ccc(CN2CC[C@H](NC(=O)c3ccc(Cl)c(Cl)c3)C2)cc1Cl,0.86
20,O=C(c1ccc(-c2ccc(-c3nc4cc(C(F)(F)F)ccc4[nH]3)s2)cc1)N1CCCCC1CN1CCC(O)C1 (stereo not given),5.1
